Consider 17 compounds from PubChem BioAssay (NCATS).

Where “and” joins values, the source holds several entries; their conditions need not be identical. Identical values can stand only once. Records with an inconclusive call do not appear. A number with no mark means an inactive call. Calls of active or inactive are those of the source. Calls follow the shape of the dose curve; as a rule, active = well fitted curve in the direction sought with a large enough effect; inconclusive = small, poorly fitted or top-dose-only effect, or another doubt; inactive = no such curve, though single readings can be large; an effect the other way counts as inactive or inconclusive. Peptide text beside a SMILES is read from it.

Test [1] can be described thus: qHTS of pediatric cancer cell lines to identify multiple opportunities for drug repurposing: Primary screen for DAOY cells (AID 1347090). Also: nearly all actives have a fitted effect of over 55% in size. The procedure, abridged:
(§1)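 Cell viability, CellTiter-Glo luminescence; 500-1,000 cells/well, 8- or 11-point titration, 48 h compound exposure at 37 degrees C, 5% CO2. Controls: DMSO neutral, bortezomib 2.3 µM final as positive.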

Test [2] is described as follows: qHTS of pediatric cancer cell lines to identify multiple opportunities for drug repurposing: Primary screen for SJ-GBM2 cells (AID 1347091). Put shortly:
as §1

Test [3] is described as follows: qHTS of pediatric cancer cell lines to identify multiple opportunities for drug repurposing: Primary screen for A673 cells (AID 1347092). Also: nearly all actives have a fitted effect of over 45% in size. Put shortly:
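Titration-based qHTS on A673 cells: MIPE compounds spanned 11 points (0.78 nM to 46 µM final), NPC compounds 8 points (0.59 nM to 46 µM final). Viability after 48 h was measured by ATP luminescence.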

Test [4] in a line: qHTS of pediatric cancer cell lines to identify multiple opportunities for drug repurposing: Primary screen for SK-N-MC cells (AID 1347093). The procedure, abridged:
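Metabolically active cells were quantified by ATP-dependent luminescence (CellTiter-Glo, 15 min at room temperature) following 48 h treatment. Cells had been plated at 500-1,000 per well and settled for 5 h beforehand.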

Test [5] in a line: qHTS of pediatric cancer cell lines to identify multiple opportunities for drug repurposing: Primary screen for BT-37 cells (AID 1347094). The procedure, abridged: (§2)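 Cells plated at 500-1,000/well in growth medium, compounds added after 5 h. MIPE tested at 11 points (from 0.78 nM), NPC at 8 points (from 0.59 nM). CellTiter-Glo luminescence after 48 h; concentration-response curves from primary screen.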

A short description of test [6]: qHTS of pediatric cancer cell lines to identify multiple opportunities for drug repurposing: Primary screen for NB-EBc1 cells (AID 1347095). Put shortly: as §2
A short description of test [7]: qHTS of pediatric cancer cell lines to identify multiple opportunities for drug repurposing: Primary screen for U-2 OS cells (AID 1347096). Also: nearly all actives have a fitted effect of over 50% in size. Put shortly: (§3)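 Cells (500-1,000/well) rested 5 h, then received compounds for 48 h; metabolically active cells were measured by CellTiter-Glo luminescence. Final concentrations spanned up to 46 µM (MIPE, 11-point) or 0.59 nM-46 µM (NPC, 8-point) in primary screens, 11-point in follow-ups.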

A short description of test [8]: qHTS of pediatric cancer cell lines to identify multiple opportunities for drug repurposing: Primary screen for Saos-2 cells (AID 1347097). Also: nearly all actives have a fitted effect of over 40% in size. The procedure, abridged:
as §2

The nature of test [9]: qHTS of pediatric cancer cell lines to identify multiple opportunities for drug repurposing: Primary screen for SK-N-SH cells (AID 1347098). Also: nearly all actives have a fitted effect of over 65% in size. The procedure, abridged:
as §3

Test [10] is described as follows: qHTS of pediatric cancer cell lines to identify multiple opportunities for drug repurposing: Primary screen for NB1643 cells (AID 1347099). Also: nearly all actives have a fitted effect of over 50% in size. Put shortly: as §2
Potency is read from the fitted curve at half-maximal effect.

For `CN(C)CCc1c[nH]c2ccc(Cn3cncn3)cc12`, the Potency result in test [1], in [2], in test [3], in test [4], in test [6] and in [7] was “inactive” in each case. The Potency result in test [9] and in test [10] was “inactive” each time. Also, the figures for the Potency in test [5] and in test [8] were 19.3 µM (active) and 11.8 µM (active), respectively.
For the compound `COCCCOc1ccnc(CS(=O)c2nc3ccccc3[nH]2)c1C` (centres undefined), the Potency entry in test [1], in test [2], in test [3], in [4], in test [5] and in test [6] was “inactive” throughout. For the same compound, the Potency entry in test [7], in test [8], in [9] and in test [10] was “inactive” throughout.
On to `CCC1=C(C)CN(C(=O)NCCc2ccc(S(=O)(=O)NC(=O)NC3CCC(C)CC3)cc2)C1=O` (centres undefined), for which the Potency result in [1], in [2], in test [3], in [4], in test [5] and in [6] was “inactive” throughout. The Potency result in test [7], in [8], in [9] and in [10] was “inactive” each time.
As for `COC(=O)N[C@H](C(=O)N[C@@H](Cc1ccccc1)[C@@H](O)CN(Cc1ccc(-c2ccccn2)cc1)NC(=O)[C@@H](NC(=O)OC)C(C)(C)C)C(C)(C)C`, the Potency result in test [1], in test [2], in test [3], in test [4], in [5] and in test [6] was “inactive” in each case. In addition, the Potency result in [7], in test [8], in test [9] and in test [10] was “inactive” in each case.
As to `CN1C(C(=O)Nc2ccccn2)=C(O)c2sccc2S1(=O)=O`, the Potency entry in [1], in test [2], in test [3], in test [4], in [5] and in [6] was “inactive” each time. In addition, the Potency result in [7], in test [8], in [9] and in test [10] was “inactive” in each case.
For the compound `COCCCN1CCC(NC(=O)c2cc(Cl)c(N)c3c2OCC3)CC1`, the Potency result in test [1], in [2], in test [3], in test [4], in test [5] and in test [6] was “inactive” each time. Besides, the Potency entry in test [7], in test [8], in [9] and in test [10] was “inactive” in each case.
In the case of `Nc1ccn([C@@H]2O[C@H](CO)[C@@H](O)C2O)c(=O)n1` (some centres undefined), the Potency entry in test [1], in test [2], in [3], in [4], in test [5] and in [6] was “inactive” throughout. The Potency entry in test [7], in test [8], in test [9] and in test [10] was “inactive” in each case.
Take `CCOc1cc(CC(=O)N[C@@H](CC(C)C)c2ccccc2N2CCCCC2)ccc1C(=O)O`: the Potency entry in test [1], in test [2], in test [3], in test [5], in test [6] and in [7] was “inactive” in each case. Further, the Potency result in test [8] and in test [9] was “inactive” throughout. Also, in test [4], the Potency is 4.69 µM (active).
As for `CN(C)c1ccc2nc3ccc(=[N+](C)C)cc-3sc2c1`, the Potency in test [1] was 2.35 µM (active) and 6.68 µM (active); in test [2], 3.32 µM (active) and 2.66 µM (active); in test [3], 9.35 µM (active) and 8.41 µM (active); in test [4] it was 1.18 µM (active) and 1.19 µM (active); in [5], 19.3 µM (active) and 15.5 µM (active); in test [6], 2.09 µM (active) and 2.66 µM (active). Also, the Potency is 10.6 µM (active) in test [7]; 1.48 µM (active) and 2.66 µM (active) in [8]; 3.41 µM (active) and 5.45 µM (active) in test [9]; 10.6 µM (active) in test [10].
In the case of `CC1Cc2ccccc2N1NC(=O)c1ccc(Cl)c(S(N)(=O)=O)c1` (centres undefined), the Potency entry in test [1], in test [2], in [3], in [4], in [5] and in test [6] was “inactive” throughout. The Potency result in [7], in test [8], in [9] and in [10] was “inactive” throughout.
Take `Cc1nc2n(c(=O)c1CCN1CCC(c3noc4cc(F)ccc34)CC1)CCCC2`: the Potency entry in test [1], in test [2], in test [3], in [4], in test [5] and in [6] was “inactive” each time. Further, the Potency result in test [7], in test [8], in test [9] and in test [10] was “inactive” throughout.
Regarding `COC(=O)[C@H](Cc1ccccc1)NC(=O)[C@@H](N)CC(=O)O` (H-Asp-Phe-OMe), the Potency entry in [1], in [2], in test [3], in test [4], in test [5] and in test [6] was “inactive” in each case. Also, the Potency result in [7], in test [8], in test [9] and in [10] was “inactive” throughout.
With `CNC[C@@H](O)[C@@H](O)[C@H](O)[C@H](O)CO`, the Potency entry in [1], in test [2], in test [3], in test [5], in test [6] and in test [7] was “inactive” throughout. Also, the Potency entry in test [8], in test [9] and in [10] was “inactive” throughout. The Potency in test [4] is 23.5 µM (active).
As to `O=C(O)c1cc(=O)c2c(OCC(O)COc3cccc4oc(C(=O)O)cc(=O)c34)cccc2o1`, the Potency entry in [1], in test [2], in [3], in test [4], in test [5] and in test [6] was “inactive” throughout. Moreover, the Potency result in [7], in test [8], in test [9] and in test [10] was “inactive” in each case.
`Cc1cc2c(s1)Nc1ccccc1N=C2N1CCN(C)CC1`: the Potency result in [1], in test [2], in [3], in test [4], in test [5] and in test [6] was “inactive” throughout. The Potency entry in test [7], in [8], in test [9] and in test [10] was “inactive” in each case.
In the case of `Nc1cccc2c1CN(C1CCC(=O)NC1=O)C2=O` (centres undefined), the Potency entry in test [1], in test [2], in test [3], in test [4], in test [5] and in [6] was “inactive” each time. Besides, the Potency entry in test [7], in test [8], in test [9] and in test [10] was “inactive” throughout.
As for `COc1cc(OC)c(C(=O)CCCN2CCCC2)c(OC)c1`, the Potency entry in [1], in test [2], in test [3], in [4], in test [5] and in test [6] was “inactive” in each case. The Potency result in test [7], in test [8], in test [9] and in test [10] was “inactive” each time.
